About 940 (45%) of roughly 2,100 compounds were called active. The set was probably picked from earlier hits. Only a sample is shown. Unmarked numbers belong to inactive results.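 How the source made its calls: active means mean of three repeat readings of reporter signal inhibition above a set limit (cut at about 70% in these data); inactive means the rest.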

The nature of the assay: CHOP promoter reporter blockers, replicate testing – cell-based, confirmation (AID 504437).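 Further: 0% = tunicamycin plus vehicle and 100% = wells lacking tunicamycin.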 The following applies: CHO-CHOP promoter luciferase reporter, tunicamycin-induced, luminescence; at 10 µM; active compounds read high. A general note: Reporter assays use an easily measured gene product as a stand-in for the process of interest.
Regarding `Cc1ccc(NC(=S)NC(NC(=O)Cc2cccc3ccccc23)C(Cl)(Cl)Cl)cc1` (stereo not drawn), the inhibition (in general, the change of the read-out against control, counted positive when it falls) was 72.1% (active).

`Cc1ccc(-n2nc(C)c(/C=N/NC(=O)c3cccs3)c2Cl)cc1`: the inhibition is -50.9%.

`Cc1ccc(NC(=O)/C(=C/c2ccc([N+](=O)[O-])cc2)NC(=O)c2ccccc2)cc1`: the inhibition was -5.3%.

For `CCCCc1nc(NCCN)c(C#N)c2c1CSC(C)(C)C2`, the inhibition was 82.5% (active).

Regarding `C=C(C)COc1ccc(-c2n[nH]c(C)c2-c2ccccc2OC)c(O)c1`, the inhibition was 112% (active).

As for `CCOC(=O)c1c(C)[nH]c2c1-c1ccccc1C(=O)C2=O`, the inhibition is 122% (active).

Take `CCOC(=O)C(C)Sc1nc2ccccc2c(=O)n1CC1CCCCC1` (stereo not drawn): the inhibition was 61.7%.

Regarding `CC(C)=CCc1c(O)c(CC=C(C)C)c2occ(-c3ccc(O)cc3)c(=O)c2c1O`, the inhibition is 15.8%.

As for `CC(C)(C)c1ccc(Oc2ccc(N)cc2)cc1`, the inhibition is 117% (active).

In the case of `Cc1c(C(=O)Nc2cccc(Cl)c2)cn2c(nc3ccccc32)c1C#N`, the inhibition is 33.5%.

In the case of `O=[N+]([O-])c1cccc(-c2nnc3c4ccccc4c4ccccc4n23)c1`, the inhibition was 23.3%.

Regarding `CCOC(=O)c1cc2cc(-c3c(C(=O)OCC)oc4cc(O)cc(O)c4c3=O)ccc2o1`, the inhibition is 46.1%.

For the compound `O=[N+]([O-])c1cc(S(=O)(=O)CCCN2CCOCC2)ccc1F`, the inhibition was -45.2%.

`CCCCCCn1c(CN2CCCC(C)C2)nc2c1c(=O)n(C)c(=O)n2C` (stereo not drawn): the inhibition is 97.6% (active).

For `OC(CNCC1CCCO1)Cn1c2ccc(Br)cc2c2cc(Br)ccc21` (stereo not drawn), the inhibition is 81.5% (active).

For the compound `O=C(Nc1cc(N2CCOCC2)ncn1)NC1(C(F)(F)F)Oc2ccc(Cl)cc2O1` (stereo not drawn), the inhibition was 93.7% (active).

`CCOc1ccc2nc(Nc3nc4ccc(NC(C)=O)cc4s3)sc2c1`: the inhibition is 56.5%.

As to `Fc1ccccc1/C=C1\CCCC2=C1Nc1ncnn1C2c1ccccc1F` (stereo not drawn), the inhibition was 6.7%.

As for `Cc1ccc(-n2ncc3c2ncn2nc(-c4ccco4)nc32)c(C)c1`, the inhibition was -1.3%.

Regarding `O=C(Cn1cc(C(F)(F)F)ccc1=O)N/N=C/c1ccc(Cl)cc1Cl`, the inhibition was 27.2%.

As for `CC(C)Cc1cc(C(=O)Nc2cc(Br)ccc2O)no1`, the inhibition is 22.3%.

In the case of `Cc1c(-c2ccccc2)n[nH]c1C(=O)N=Nc1c(O)[nH]c2ccccc12`, the inhibition is -12.3%.

Turning to `Fc1ccccc1C(c1nnnn1Cc1ccc2c(c1)OCO2)N1CCN(Cc2ccccc2)CC1` (stereo not drawn), the inhibition was 22.4%.

On to `CCCCSc1nc2c(c(=O)n1CC)SC(C)C2` (stereo not drawn), for which the inhibition was 58.6%.

In the case of `COc1cc(/C=N/O)cc(Br)c1OCc1cccc(Cl)c1`, the inhibition was 138% (active).

Turning to `CCCc1nc2ccccc2c(C(=O)OCC(=O)c2ccc3c(c2)NC(=O)CO3)c1CC`, the inhibition is -11.4%.

With `Cc1nnc(SCC(=O)N/N=C/c2cn(-c3ccccc3)nc2-c2ccc(F)cc2)n1-c1ccccc1`, the inhibition is -50.1%.

On to `Cc1cccc(NC(=O)Nc2cccc(Oc3c(F)c(F)c(F)c(F)c3F)c2)c1`, for which the inhibition is 69.3%.

For `COc1ccc(/C=C/C(=O)Nc2c(C)nn(C)c2C)cc1COc1ccc(Br)cc1`, the inhibition was 20.4%.

For the compound `CCCCCCC(=O)N(O)C1CC(=O)N(c2ccccc2)C1=O` (stereo not drawn), the inhibition is 16.2%.

In the case of `CS(=O)(=O)N(CC(=O)Nc1ccc(Cl)c(Cl)c1)C1CCCCC1`, the inhibition was 33.2%.

For `O=C(Nc1ccccc1C(F)(F)F)c1cc(-c2ccc(O)cc2)on1`, the inhibition was 77.8% (active).

On to `COc1cc(C(=O)OC(C)C(=O)NCC2CCCCC2)cc(NC(=O)c2ccco2)c1OC` (stereo not drawn), for which the inhibition is 93% (active).

Take `COc1ccc(COC(=O)c2n[nH]c3ccccc23)cc1F`: the inhibition was 15.5%.

Regarding `O=C(Nc1ccccc1Cl)/C(Cl)=C(\Cl)S(=O)c1ccccc1` (stereo not drawn), the inhibition is 122% (active).

For `C=CCn1c(C)cc(C2=NNC(=NCC)SC2)c1C`, the inhibition is 136% (active).

As for `O=C(CCl)Nc1ccc(Sc2ccc(NC(=O)CCl)cc2)cc1`, the inhibition was 113% (active).

Regarding `Cc1ccc(-c2csc(-c3c[nH]c4ccccc34)n2)cc1`, the inhibition was 53.5%.

Regarding `CCCOc1ccc(Cc2c(Cl)nc(SC)nc2NC)cc1`, the inhibition was 104% (active).

Take `Cc1nc(SCC(=O)Nc2cc(C)on2)c2c3c(sc2n1)CCCC3`: the inhibition was 80.7% (active).

With `CCOC(=O)C1=C(c2ccc(OC)cc2)C(=O)c2ccccc2C1=O`, the inhibition is 110% (active).

In the case of `O=C(Nc1nnc(COc2ccccc2)s1)Nc1ccccc1F`, the inhibition was 1%.

Take `NC(=O)COc1ccc(C23CC4CC(CC(C4)C2)C3)cc1`: the inhibition is 7.3%.

As for `COc1ccc(-n2c(SCC(=O)Nc3sc4c(c3C#N)CCCC4)nnc2-c2ccc(O)cc2)cc1`, the inhibition was 37.1%.

Turning to `COc1cc(/C=N/NC(=O)Nc2ccccc2)ccc1OCCOc1ccccc1C`, the inhibition is 86.2% (active).

As for `COC(=O)/C=C\C(=O)Nc1cccc([N+](=O)[O-])c1`, the inhibition was 101% (active).

For the compound `FC(F)(F)c1cc(C(F)(F)F)c2ccc(N3CCN(c4ccccc4)CC3)nc2n1`, the inhibition was 61.6%.

Turning to `Cc1cc(-c2n[nH]c(=S)n2/N=C/C(Br)=C/c2ccccc2)n[nH]1`, the inhibition is 106% (active).

Regarding `OCCCNc1nccc(-c2cc(Nc3cccc(Cl)c3)ncn2)n1`, the inhibition is 121% (active).

As to `O=[N+]([O-])c1c(NCCO)cc(Sc2nc3ccccc3s2)c2nonc12`, the inhibition was -6.6%.

For `N#CC(C(=O)c1ccc(S(=O)(=O)N2CCCCCC2)cc1)c1nc2ccccc2[nH]1` (stereo not drawn), the inhibition was -6.4%.

With `O=C(CCl)N(Cc1cccc([N+](=O)[O-])c1)c1cccc(Cl)c1`, the inhibition was 118% (active).

Consider `O=C(CC(NC(=O)c1ccccc1)c1ccccc1)Nc1ccc(F)c(F)c1` (stereo not drawn), for which the inhibition is 67.4%.

For `Cc1cc(C(=O)CCl)c(C)n1CC1COc2ccccc2O1` (stereo not drawn), the inhibition is -124%.

`C=C(C)C(=O)O[C@H]1C/C(C)=C\C(=O)/C=C(\C)[C@H](O)[C@@H]2OC(=O)C(=C)[C@@H]21`: the inhibition is 43.7%.

For the compound `CCN(CC)S(=O)(=O)c1ccc2nc(COC(=O)c3n[nH]c4ccccc34)[nH]c2c1`, the inhibition is 66%.

As for `CN1C(=O)/C(=C/c2ccc(C(=O)NC3CCCC3)cc2)Oc2ccccc21`, the inhibition is -73.2%.

Regarding `COc1cc(SC#N)ccc1N=Cc1c(C)[nH]n(-c2ccc(C)cc2)c1=O`, the inhibition is 34%.

With `CCCCCn1c(SCCC(C)C)nc2c1c(=O)[nH]c(=O)n2C`, the inhibition was 97.6% (active).

Consider `Oc1ccc(/C=N/N(Cc2ccccc2)c2ccccc2)cc1`, for which the inhibition is 30.1%.

Take `Clc1cccc(CN2COc3c(cc(Cl)c4cccnc34)C2)c1`: the inhibition is -62%.

On to `O=C1C=C(c2ccc(Cl)cc2)C(=O)N1Nc1ccccc1`, for which the inhibition was -116%.

For the compound `NC(=O)CC(NC(=O)Cc1cccc2ccccc12)c1ccc(NCc2cc(F)ccc2F)c([N+](=O)[O-])c1` (stereo not drawn), the inhibition was 87.6% (active).

Turning to `CCSc1nc(C)nc2c1oc1ccccc12`, the inhibition is 19.6%.

Consider `O=C(/C=C/Sc1ncn[nH]1)c1ccc(Cl)cc1`, for which the inhibition was 98% (active).

Consider `Clc1ccc(Nc2nc(-c3cccs3)cs2)nc1`, for which the inhibition is 124% (active).

For the compound `Oc1cccc(C2c3[nH]c4ccccc4c3CCN2Cc2cnn(-c3ccccc3)c2)c1` (stereo not drawn), the inhibition is -4.4%.

Turning to `FC(F)(F)c1cc(-c2ccco2)nc(N2CCOCC2)n1`, the inhibition is 49.6%.

As to `Cc1cccc(OCc2nnc(SCc3nc4cc(C(F)(F)F)ccc4c(=O)[nH]3)o2)c1`, the inhibition is 114% (active).

In the case of `CSc1nc2sc3c(c2c(=O)[nH]1)CCc1ccccc1-3`, the inhibition is 12.2%.

With `O=C(/C=C/c1ccc(F)cc1)Nc1cccc(S(=O)(=O)Nc2cccc(C(F)(F)F)c2)c1`, the inhibition is 7.6%.

For the compound `NC(N)=N/N=C/c1ccc(OCc2ccc(Cl)cc2Cl)cc1`, the inhibition is -25.2%.

For `COc1ccc(NC(=O)/C(C#N)=C\c2cc(OC)c(OCc3ccc(C(=O)O)cc3)cc2Br)cc1`, the inhibition was 17.8%.

As to `CC1=C/C(=N\OS(=O)(=O)c2ccccc2)C=CC1=O`, the inhibition is 141% (active).

Consider `CC(C)(C)C1C/C(=C/c2ccco2)C(=O)/C(=C/c2ccco2)C1` (stereo not drawn), for which the inhibition is 85.1% (active).

`O=C(NNc1ccccc1Cl)C(O)(c1cccc(C(F)(F)F)c1)c1cccc(C(F)(F)F)c1`: the inhibition was 54.8%.

In the case of `COc1cccc(-c2nnc(NC(=O)c3ccc(S(=O)(=O)N(CC(C)C)CC(C)C)cc3)o2)c1`, the inhibition is 110% (active).

Take `CSc1nc(-c2ccccc2)nc(C(Cl)Cl)n1`: the inhibition is 96.2% (active).

The values are drawn from PubChem BioAssay AID504437 (Emory University Molecular Libraries Screening Center, 2011).
